PubChem BioAssay (NCATS)
Records with an inconclusive call do not appear. Calls of active or inactive are those of the source. Calls come from the whole dose curve; as a rule, active = well fitted curve in the direction sought with a large enough effect; inconclusive = small, poorly fitted or top-dose-only effect, or another doubt; inactive = no such curve, though single readings can be large; an effect the other way counts as inactive or inconclusive.

Experiments:
[1] = Quantitative High-Throughput drug screen in 47 multiple myeloma cell lines against the NCATS MIPE library collection: Karpas25_ECACC cell viability assay (AID 1918968; note: nearly all actives have a fitted effect of over 35% in size)
Summary of the method: (§1)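 We plated 500 myeloma cells per well, pinned in MIPE 4.0 compounds, and incubated for 48 hours at 37C. ATP was then quantified with CellTiter-Glo, with DMSO and media-only wells defining 100% and 0%.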

[2] = Quantitative High-Throughput drug screen in 47 multiple myeloma cell lines against the NCATS MIPE library collection: KMS12BM_JCRB cell viability assay (AID 1918971); note: nearly all actives have a fitted effect of over 35% in size
Summary of the method: (§2)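 Myeloma cell lines, 500 cells per well, exposed to MIPE 4.0 library compounds for 48 h at 37C, 5% CO2. Viability from ATP by CellTiter-Glo luminescence; normalised to DMSO (100%) and media-only (0%) wells.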

[3] = Quantitative High-Throughput drug screen in 47 multiple myeloma cell lines against the NCATS MIPE library collection: KMS26_JCRB cell viability assay (AID 1918975); note: nearly all actives have a fitted effect of over 45% in size
Summary of the method: as §2

[4] = Quantitative High-Throughput drug screen in 47 multiple myeloma cell lines against the NCATS MIPE library collection: NCIH929_DSMZ cell viability assay (AID 1918978); note: nearly all actives have a fitted effect of over 35% in size
Summary of the method: (§3)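 Viability after 48 h drug exposure was measured as ATP-dependent luminescence. Cells, 500 per well, sat at 37 °C under 5% CO2; DMSO wells set 100%, media-only wells 0%.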

[5] = Quantitative High-Throughput drug screen in 47 multiple myeloma cell lines against the NCATS MIPE library collection: KMS20_JCRB cell viability assay (AID 1918973); note: nearly all actives have a fitted effect of over 45% in size
Summary of the method: as §1

[6] = Quantitative High-Throughput drug screen in 47 multiple myeloma cell lines against the NCATS MIPE library collection: MOLP8_DSMZ cell viability assay (AID 1918977); note: nearly all actives have a fitted effect of over 45% in size
Summary of the method: as §3

[7] = Quantitative High-Throughput drug screen in 47 multiple myeloma cell lines against the NCATS MIPE library collection: KMS12PE_JCRB cell viability assay (AID 1918972); note: nearly all actives have a fitted effect of over 30% in size
Summary of the method: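 qHTS of the MIPE 4.0 collection: 500 myeloma cells/well, 48 h drug exposure at 37C in 5% CO2, then CellTiter-Glo for 5 min at room temperature before luminescence reading.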

[8] = Quantitative High-Throughput drug screen in 47 multiple myeloma cell lines against the NCATS MIPE library collection: MMM1_PLB cell viability assay (AID 1918976); note: nearly all actives have a fitted effect of over 35% in size
Summary of the method: as §3

[9] = Quantitative High-Throughput drug screen in 47 multiple myeloma cell lines against the NCATS MIPE library collection: KMS21BM_JCRB cell viability assay (AID 1918974); settings: ATP luminescence, 48 h; viability: at 45.8 µM (top of the series)
Summary of the method: as §1

Measured: Potency
Potency is the fitted concentration of half-maximal effect.

NS(=O)(=O)OC[C@@H]1C[C@@H](n2ccc3c(N[C@H]4CCc5ccccc54)ncnc32)C[C@H]1O
active: [1] 0.833 µM | [2] 6.62 µM | [3] 2.64 µM | [4] 0.833 µM

CN(C)CC(=O)N1CCC(c2ccc(NC(=O)c3ncc(C#N)[nH]3)c(C3=CCCCC3)c2)CC1
inactive: [2]
active: [1] 23.5 µM | [5] 13.2 µM | [6] 5.26 µM | [4] 16.6 µM

Nc1nc2c(c(=O)[nH]1)N(C=O)[C@H](CNc1ccc(C(=O)N[C@@H](CCC(=O)O)C(=O)O)cc1)CN2
inactive: [1] | [2] | [7] | [4]

Cc1coc2c1C(=O)C(=O)c1c-2ccc2c(C)cccc12
active: [1] 2.96 µM | [2] 13.2 µM | [3] 6.62 µM | [8] 20.9 µM | [6] 9.35 µM

C[C@H]1COc2c(N3CCN(C)CC3)c(F)cc3c(=O)c(C(=O)O)cn1c23
inactive: [1] | [2] | [5] | [3] | [4]

COc1cc2c(cc1O)CCC1C2CC[C@@]2(C)C1CC[C@@H]2O (stereo partly specified)
active: [1] 2.96 µM | [2] 1.18 µM | [3] 3.72 µM | [8] 6.62 µM | [4] 7.43 µM

CCOc1cc2c(c(F)c1OCC)C(=N)N(CC(=O)c1cc(N3CCOCC3)c(OC)c(C(C)(C)C)c1)C2
active: [1] 9.35 µM | [2] 18.7 µM | [5] 9.35 µM | [3] 18.7 µM | [8] 10.5 µM | [4] 14.8 µM

CN(CC(=O)N(Cc1ccc(C2CCCCC2)cc1)c1ccc(C(=O)O)c(O)c1)S(=O)(=O)c1c(F)c(F)c(F)c(F)c1F
active: [1] 5.26 µM | [2] 29.6 µM | [5] 6.62 µM | [3] 20.9 µM | [8] 20.9 µM | [6] 18.7 µM | [4] 4.18 µM

N#CNC(=NCCCCCCOc1ccc(Cl)cc1)Nc1ccncc1
inactive: [1]
active: [2] 0.0118 µM | [5] 8.33 µM | [3] 0.0074 µM | [8] 18.7 µM | [6] 0.0235 µM

C[N+](C)([O-])CCNc1ccc(NCC[N+](C)(C)[O-])c2c1C(=O)c1c(O)ccc(O)c1C2=O
active: [2] 18.7 µM
inactive: [1] | [7] | [9] | [4]

CCc1c(O)cc(O)c(C(=O)c2ccc(OCCN3CCOCC3)c(OC)c2)c1CC(=O)N(CCOC)CCOC
active: [1] 0.526 µM | [2] 1.05 µM | [5] 0.526 µM | [3] 0.833 µM | [8] 1.48 µM | [6] 0.662 µM | [4] 1.05 µM

C=CC[C@@H]1C=C(C)C[C@H](C)C[C@H](OC)[C@H]2O[C@@](O)(C(=O)C(=O)N3CCCC[C@H]3C(=O)O[C@H](C(C)=C[C@@H]3CC[C@H](O)[C@H](OC)C3)[C@@H](C)[C@@H](O)CC1=O)[C@@H](C)C[C@@H]2OC
active: [1] 2.96 µM | [2] 1.48 µM | [7] 1.87 µM | [8] 3.32 µM | [6] 1.32 µM | [4] 3.32 µM

C=CC(=O)Nc1cc(NC(=O)c2ccc(C)c(NC(=O)c3ccno3)c2)cc(C(F)(F)F)c1
active: [1] 14.8 µM | [2] 23.5 µM | [7] 8.33 µM | [8] 20.9 µM | [6] 18.7 µM | [4] 16.6 µM

CN(C)CCN1C(=O)c2cccc3cc(N)cc(c23)C1=O
active: [1] 18.7 µM | [2] 5.26 µM | [7] 18.7 µM | [3] 20.9 µM | [8] 11.8 µM | [6] 23.5 µM | [4] 8.33 µM

CC[C@]12C=CCN3CC[C@@]4(c5cc([C@@]6(C(=O)OC)C[C@H]7C[C@@H](C(C)(F)F)CN(Cc8c6[nH]c6ccccc86)C7)c(OC)cc5N(C)[C@H]4[C@@](O)(C(=O)OC)[C@H]1OC(C)=O)[C@@H]32
active: [1] 0.0235 µM | [2] 0.0074 µM | [7] 0.0074 µM | [3] 1.48 µM | [8] 4.69 µM | [6] 9.35 µM | [4] 0.469 µM

C[C@H]1[C@@H](OC(=O)CCC(=O)O)O[C@@H]2O[C@@]3(C)CC[C@@H]4[C@H](C)CC[C@@H]1[C@@]24OO3
active: [1] 2.35 µM | [2] 5.26 µM | [7] 1.05 µM | [3] 14.8 µM | [8] 5.9 µM | [4] 2.64 µM

CCCCCCCCCCCC(CC1OC(=O)C1CCCCCC)OC(=O)C(CC(C)C)NC=O (stereo unspecified)
inactive: [1] | [4]
active: [2] 20.9 µM | [5] 0.0042 µM | [8] 20.9 µM

O=C1NC(=O)C(=Cc2ccc3nccc(-c4ccncc4)c3c2)S1
active: [1] 0.0296 µM | [2] 0.332 µM | [5] 0.0935 µM | [9] 0.166 µM | [3] 0.187 µM | [8] 0.235 µM | [6] 0.166 µM | [4] 0.0296 µM

CON=C(C(=O)N[C@@H]1C(=O)N2C(C(=O)O)=C(CSC(=O)c3ccco3)CS[C@H]12)c1csc(N)n1
active: [1] 16.6 µM
inactive: [2] | [5] | [3]

c1cncc(CN2CCC(n3ncc4c(N5CCOCC5)nc(-c5ccc6[nH]ccc6c5)nc43)CC2)c1
active: [1] 2.35 µM | [2] 13.2 µM | [5] 1.18 µM | [3] 4.69 µM | [8] 7.43 µM | [6] 2.96 µM | [4] 0.332 µM
inactive: [9]

Cc1cnc(NC(=O)Nc2cc(Br)c(C)cc2OC[C@@H]2CNCCO2)cn1
active: [1] 16.6 µM | [2] 9.35 µM | [5] 5.26 µM | [3] 16.6 µM | [8] 18.7 µM | [6] 4.69 µM | [4] 7.43 µM

Cc1ccc(O)c(C(CCN(C(C)C)C(C)C)c2ccccc2)c1 (stereo unspecified)
active: [9] 9.35 µM
inactive: [1] | [2] | [7] | [4]

O=C(CN1C(=O)C2(CCCC2)NC[C@H]1c1cc(F)cc(F)c1)Nc1ccc2c(c1)C[C@@]1(C2)C(=O)Nc2ncccc21
inactive: [1] | [2] | [3] | [4]

COc1ccc2cc([S+]([O-])Cc3ncc(C)c(OC)c3C)nc2c1
active: [1] 16.6 µM
inactive: [2] | [5] | [4]

CC(=O)OCC(=O)[C@@]12N=C(C)O[C@H]1C[C@H]1[C@@H]3CCC4=CC(=O)C=C[C@]4(C)[C@@H]3[C@@H](O)C[C@@]12C
active: [1] 5.26 µM | [6] 16.6 µM
inactive: [2] | [3] | [8]

N#Cc1ccc(COC[C@H]2O[C@@H](n3c(NCc4ccc(Cl)c(Cl)c4)nc4c(N)ncnc43)[C@@H](O)[C@@H]2O)cc1
active: [1] 23.5 µM | [2] 5.9 µM | [7] 3.72 µM | [8] 4.69 µM | [6] 16.6 µM | [4] 20.9 µM

C[C@]12CC[C@@H]3c4ccc(O)cc4CC[C@H]3[C@H]1CC[C@H]2O
active: [1] 10.5 µM | [2] 33.2 µM | [5] 18.7 µM | [9] 3.32 µM | [3] 5.9 µM | [8] 16.6 µM

CCn1c(=O)c2c(nc(C=Cc3ccc(OC)c(OC)c3)n2C)n(CC)c1=O
inactive: [1] | [2] | [3] | [6] | [4]
active: [7] 20.9 µM

O=C(C=Cc1ccc(CN(CCO)CCc2c[nH]c3ccccc23)cc1)NO
active: [1] 0.059 µM | [2] 0.0833 µM | [7] 0.0833 µM | [8] 0.0662 µM | [6] 0.0833 µM | [4] 0.105 µM

O=C(C=CC#Cc1cccc(NS(=O)(=O)c2ccccc2)c1)NO
active: [1] 0.833 µM | [2] 1.48 µM | [5] 2.35 µM | [6] 0.935 µM | [4] 1.18 µM

COc1ccc(C=Cc2cc(OC)c(OC)c(OC)c2)cc1NC(=O)[C@H](N)CO
active: [1] 0.001 µM | [2] 0.0166 µM | [7] 0.0118 µM | [3] 0.0332 µM | [8] 0.0187 µM | [6] 0.0662 µM | [4] 0.0059 µM

CC(C(C)N1CC(=O)NC(=O)C1)N1CC(=O)NC(=O)C1 (stereo unspecified)
inactive: [1] | [5] | [4]
active: [2] 0.59 µM | [9] 0.332 µM | [6] 0.0105 µM

O=C(C[C@@H]1CC=CCCC(=O)O[C@H](c2ccccc2)CNC1=O)NCc1ccc(Cl)cc1
inactive: [1] | [2] | [3] | [6]

CC[C@H](CC[C@@H](C)[C@H]1CC[C@H]2[C@@H]3CC=C4C[C@@H](O)CC[C@]4(C)[C@@H]3CC[C@]12C)C(C)C
not listed: [7] | [8]
inactive: all other assays above

COC1=C2C[C@@H](C)C[C@H](OC)[C@@H](O)[C@@H](C)C=C(C)[C@H](OC(N)=O)[C@@H](OC)C=CC=C(C)C(=O)NC(=CC1=O)C2=O
active: [1] 0.118 µM | [2] 0.118 µM | [5] 0.0418 µM | [3] 0.0526 µM | [8] 1.05 µM | [6] 0.0418 µM | [4] 0.118 µM

C[C@H]1C[C@H]2[C@@H]3CCC4=CC(=O)C=C[C@]4(C)[C@@H]3C(=O)C[C@]2(C)[C@@]1(O)C(=O)CO
inactive: [1] | [2] | [7] | [6] | [4]

C=CC(=O)Nc1ccc2ncnc(Nc3ccc(OCc4cccc(F)c4)c(Cl)c3)c2c1
active: [1] 1.87 µM | [2] 0.418 µM | [7] 0.0743 µM | [3] 9.35 µM | [8] 18.7 µM | [6] 6.62 µM | [4] 4.18 µM

CC(C)[C@H](CO)Nc1nc(Nc2cccc(Cl)c2)c2ncn(C(C)C)c2n1
active: [1] 26.4 µM | [2] 20.9 µM | [5] 20.9 µM | [3] 23.5 µM | [8] 26.4 µM | [6] 18.7 µM | [4] 18.7 µM

CN(N=O)C(=O)N[C@H]1C(O)OC(CO)[C@@H](O)[C@H]1O (stereo partly specified)
inactive: [1] | [5] | [6] | [4]

CC1=C(C(=O)Nc2cc3cn[nH]c3cc2F)C(c2ccc(Cl)cc2F)N=C(c2ccnc(Cl)c2)N1 (stereo unspecified)
active: [1] 14.8 µM | [7] 16.6 µM | [4] 14.8 µM

Cc1cc(-c2nnc3n2CCCCC3)c(C)n1-c1ccccc1
inactive: [1] | [4]
active: [7] 20.9 µM | [8] 14.8 µM
